High-throughput results from PubChem BioAssay.
Sampled rows, rich in hits. Any-hit rate of the full collection: about 11%.
USP30 inh: inhibitors of human USP30 deubiquitinase; actives 5.3% (n = 47,000); Ubiquitin carboxyl-terminal hydrolase 30 (Homo sapiens), Q70CQ3; purified USP30, Ub-rhodamine cleavage fluorescence; inhibition, % at 25 µM
USP28 inh: inhibitors of human USP28 deubiquitinase | Ubiquitin carboxyl-terminal hydrolase 28 (Homo sapiens), Q96RU2 | purified USP28, Ub-rhodamine cleavage fluorescence, 30 min | inhibition, % at 25 µM | actives 3% (n = 47,000) | AID 1645857, 2021
OTUD3 block: inhibitors of human OTUD3 deubiquitinase. OTU domain-containing protein 3 (Homo sapiens), Q5T2D3. purified OTUD3, Ub-rhodamine fluorescence, 2 h. inhibition, % at 25 µM. actives 0.7% (n = 47,000). AID 1645858, 2021
USP17 block: inhibitors of human USP17 deubiquitinase | Ubiquitin carboxyl-terminal hydrolase 17-like protein 5 (Homo sapiens), A8MUK1 | purified USP17, Ub-rhodamine cleavage fluorescence, 3 h | inhibition, % at 50 µM | actives 6.5% (n = 47,000) | AID 1645855, 2021
Numbers stand for hits; 0 = inactive; - = no result given. No stated cut-off is given here; in the data, active means inhibition above about 30%; inactive means the rest.

SMILES	USP30 inh	USP28 inh	OTUD3 block	USP17 block
COc1cccc(NC2=NS(=O)(=O)C(c3ccc(F)cc3)=C2C)c1	33	0	0	0
COc1ccccc1-c1nc2c3c(C)c(C)n(CCCN(C)C)c3ncn2n1	0	0	0	0
Cc1ccc(NC(=O)CNC(c2ccccc2)c2ccccc2)c(F)c1	0	0	0	0
COc1ccccc1CNC(=O)CCc1cn(Cc2ccc(Cl)cc2)c2ccccc12	0	0	0	32
Cc1cccc(NC(=O)Cc2nnc3c(-c4nc(C5CC5)no4)cccn23)c1	0	0	0	0
Cc1cccc(C)c1OCC(=O)Oc1ccc(-n2cnnn2)cc1	0	0	0	0
O=C1c2cccc(OCc3ccc(Cl)cc3)c2CCN1Cc1cccnc1	32	0	0	0
CC(=O)N1CC[C@H](C)n2c(nc3ccccc32)[C@@H]1Cc1ccccc1	0	0	0	0
Cc1cc(C)c2cc(C(=O)NC3CCN(Cc4ccccc4)CC3)[nH]c2c1	67	0	0	0
Cc1ccc(CC(=O)NC(C)C(=O)Nc2nc3ccccc3[nH]2)cc1 (configuration not stated)	0	0	0	0
O=C(Cc1ccc(-c2ccccc2)cc1)Nc1ccc(F)cc1	0	0	0	0
O=C(Nc1nnc2n1CCCS2)c1cccc(Cl)c1	0	59	0	0
COC(=O)C1Cc2ccccc2CN1Cc1c(O)ccc2ccccc12 (configuration not stated)	0	0	0	0
Cc1ccc(-c2sc(-c3ccccc3)nc2CC(=O)Nc2sccc2C(N)=O)cc1	0	0	0	0
O=C(CN(C(=O)CCC(=O)Nc1ccccn1)c1cccc(F)c1)NCc1ccc(F)cc1	33	0	0	0
CC1CCc2c(sc3nc(SCC(=O)NCc4ccco4)[nH]c(=O)c23)C1 (configuration not stated)	0	0	0	0
Cn1ncc2c1C(COCC1CC1)N(C(=O)c1cccnc1)CC2 (configuration not stated)	0	0	0	0
Cc1ccccc1OCCCn1c(CN(C)C(=O)c2ccco2)nc2ccccc21	0	0	0	30
O=C(Cn1c(=O)n(CC2CCC(C(=O)NC3CCCC3)CC2)c(=O)c2ccccc21)NCc1ccco1 (configuration not stated)	39	50	58	54
O=C(NCC1CCCO1)N1CCCn2nc(-c3cccnc3)cc2C1 (configuration not stated)	0	0	0	0
Cc1c(C)n(-c2ccccc2)c2ncn(CC(=O)NCc3cccc(F)c3)c(=O)c12	34	0	0	0
CC(=O)Nc1c(-c2ccccn2)nsc1C(=O)NCc1ccccc1	0	0	0	0
COc1cc(S(=O)(=O)N2CCC(c3nc4c(nnn4Cc4cccc(F)c4)c(=O)[nH]3)CC2)ccc1-n1cnnn1	0	0	0	0
Cc1ccccc1CNS(=O)(=O)c1cc(-c2[nH]ncc2C(=O)N(C)C)oc1C	0	0	0	0
CCN(c1ccccc1)S(=O)(=O)c1ccc(C(=O)Nc2nc3ccc(F)cc3s2)cc1	0	0	0	55
SMILES	USP30 inh	USP28 inh	OTUD3 block	USP17 block
Cc1ccc(CSc2nc3nc4c(cn3n2)C(=O)CCC4)cc1	-	-	0	0
COc1ccccc1NC(=O)COc1ccc(C(=O)Nc2cc(S(=O)(=O)N3CCCCC3)ccc2C)cc1OC	0	0	0	0
Cc1ccc(Cn2nnc3c(=O)[nH]c(C4CCN(C(=O)CC(C)(C)C)CC4)nc32)cc1	0	31.5	0	0
Cc1cnc(-c2cnc(CC3CCCN(S(=O)(=O)N(C)C)C3)cn2)[nH]1 (configuration not stated)	0	0	0	0
CC1=C(c2ccc(F)cc2)S(=O)(=O)N=C1Nc1cccc(F)c1	0	0	0	0
O=c1c2cnc(N3CCCC3)nc2ccn1-c1ccc([N+](=O)[O-])cc1	0	0	0	0
Cc1cc(C)n2nc(CN(Cc3ccccc3)C(=O)c3ccc(F)cc3)nc2n1	0	0	0	0
Cc1ccc(C(=O)N2CCc3cc(-c4csc(NC(=O)Cn5nnc6ccccc65)n4)ccc32)cc1	0	0	0	43
CCc1ccc(S(=O)(=O)Nc2ccc(-c3nnc(-c4ccccc4)o3)cc2)cc1	32.3	32.7	0	0
O=C(Nc1ccc(NC(=O)C(c2ccccc2)c2ccccc2)cc1)c1cccs1	0	0	0	0
O=C(Nc1ccc(N2CCOCC2)cc1)c1ccc(-c2ccc(N3CCCC3)nn2)cc1	0	0	0	51
COc1ccc(/C=C/C(=O)N2CCCc3ccccc32)cc1OC	0	0	0	0
CCNC(=O)N1C[C@@H](C(=O)OCC)[C@@H]2Oc3c(C)cccc3[C@@H]21	0	0	0	-
CCCCCC1OC(=O)c2c(C)cccc2Oc2ccc(O)c(CO)c2/C=C/C1O (configuration not stated)	0	47.2	0	0
COc1ccc(NC(=O)c2cc3c(C(F)(F)F)nn(C)c3s2)cc1	0	0	0	48
CC(C)n1cnc2c(-c3ccccc3)cn(CC(=O)NCc3ccccc3)c2c1=O	0	0	0	35.7
Cc1c(Cl)cccc1NC(=O)Cn1c(=O)c2ccccc2n2nncc12	0	0	0	50.4
Cc1noc(C)c1-c1ccc(S(=O)(=O)Nc2ccccc2)cc1	30.1	0	0	0
